Hits are enriched below; roughly 3.7% of the tested compounds scored in any of these assays.
IL-2 act: qHTS of IL-2 Activators; IL-2 activation reporter assay, cell-based qHTS; stimulated with anti-CD3/CD4/CD28 beads; in transgenic mouse T cells; activation, % (series mostly up to about 46 µM); 360,000 tested, 0.065% active; AID 652025, 2013; in the data active = activation above about 50%; inconclusive = mostly about 30% to 49%; note: 0% is about no effect
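Unstimulated transgenic mouse T cells preincubated 60 min with compound, then stimulated with anti-CD3/anti-CD4-coated beads plus anti-CD28 for 18 h at 37 degrees C. IL-2 response read as EGFP and DsRed fluorescence by plate cytometry.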
miR-21 act: qHTS Assay for Modulators of miRNAs and/orActivators of miR-21. HeLa miR-21 FLuc reporter, luciferase, 48 h. Potency, µM (titrated, usually from 38.3 µM), for the others: top-dose activity change, positive = activation, most hits filed as activators. 340,000 tested, under 10 active. AID 2288, 2010;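 note: % of control where 0% means no effect; miR-21 action dims this reporter so a rising signal means less miR-21 action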
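Compounds were titrated across several concentrations (up to approximately 40 uM) and incubated 48 hours with HeLa miR-21-FLuc reporter cells (miR-21 target sequence downstream of FLuc, endogenous miR-21). Readout was firefly luciferase luminescence after lytic detection reagent.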
A549 tox: Nrf2 qHTS screen for inhibitors: counterscreen for cytotoxicity. A549 ARE-Fluc cells, CellTiter-Fluor viability, 18-24 h. Potency, µM (doses to about 46 µM), inactives show at the top dose activity change, negative = cytotoxicity, usual class: inhibitors. 390,000 tested, 0.16% active; note: potency is the fitted concentration of half-maximal effect; % is set by controls: 0 for no effect and ±100 for the full control effect
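Cytotoxicity counterscreen: CellTiter-Fluor fluorescence was measured in A549 ARE_Fluc cells after 18-24 h of compound exposure in a concentration series. The subsequent BugLite luminescent read reports ARE-luciferase activity.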
Nrf2 inh: Nrf2 qHTS screen for inhibitors; Potency, µM (series often up to 46 µM), for the others: top-dose activity change, negative = inhibition, hits mostly inhibitors; A549 ARE-Fluc reporter, luciferase luminescence, 18-24 h; 360,000 tested, 2.1% active; AID 504444, 2011; note: potency is the fitted concentration of half-maximal effect; % is set by controls: 0 for no effect and ±100 for the full control effect; nearly all actives have a fitted effect of over 60% in size
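Quantitative HTS in A549 cells stably bearing an antioxidant response element-firefly luciferase construct. Inhibition of Nrf2-driven transcription was scored by luminescence after 18-24 h of compound exposure at 37 °C.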
ClpP mod: qHTS Assay for Activators of ClpP. ATP-dependent Clp protease proteolytic subunit (Bacillus subtilis (strain 168)), P80244. purified B. subtilis ClpP, FRET peptide cleavage, 20 min. Potency, µM (series often up to 57.5 µM), for the others: at the highest dose activity change, negative = active. 340,000 tested, 1.9% active; active = well fitted falling curve with a large enough effect; inconclusive = small, poorly fitted or top-dose-only effect; inactive = no such curve, though single readings can be large or run the other way; note: potency is the fitted concentration of half-maximal effect; the source files actives as falling curves though it sought activators and does not explain the sign; nearly all actives have a fitted effect of over 65% in size
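ClpP 10 microg/mL final, pH 8 Tris/KCl buffer with BSA, glycerol, Tween-20; compound pinned in; FRET-FV substrate; RT 20 min; Ex320/Em430; ΔFRET vs ADEP 5.8 microM, DMSO, no enzyme.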
Nrf2 activator: qHTS of Nrf2 Activators; AREc32 ARE-luciferase reporter (MCF7-derived line), luminescence, 24 h; Potency, µM (titrated, usually from 46.1 µM), inactives show at the top dose activation, hits mostly activators; 410,000 tested, 0.31% active; AID 624171, 2012; note: potency is the fitted concentration of half-maximal effect; % of control where 0% means no effect; nearly all actives have a fitted effect of over 65% in size
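AREc32 cells carrying an ARE-driven firefly luciferase, 1000 cells/well in OPTI-MEM with 5% FBS, dosed after overnight attachment and incubated 24 hr at 37 deg C. Steady-Glo luminescence read after 30 min at RT.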
Numbers without * were called inactive; u = inconclusive; x = no result given; [ ] = dose if it differs, or a comment. Unless noted, calls come from the whole dose curve; as a rule, active = well fitted curve in the direction sought with a large enough effect; inconclusive = small, poorly fitted or top-dose-only effect, or another doubt; inactive = no such curve, though single readings can be large; an effect the other way counts as inactive or inconclusive.

SMILES	IL-2 act	miR-21 act	A549 tox	Nrf2 inh	ClpP mod	Nrf2 activator
COc1ccccc1CNC(=O)CCn1c(=O)c2ccccc2n(CC(=O)Nc2ccc(C)cc2C)c1=O	x	-3.3%	0.3%	-4.6%	-1.2%	0.4%
COc1cc(N)c(NC(=O)/C=C/c2nc3cc(OC)c(OC)cc3[nH]2)cc1OC	x	x	x	x	4.4%	x
Cc1ccnc(Nc2nc(-c3c(C)nc4sccn34)cs2)c1	-3.0	10.0%	-12.1%	20.6µM*	-0.3%	-0.1%
c1ccc(CCNc2ncnc3sccc23)nc1	-1.7	-6.0%	u	8.2µM*	x	2.3%
CCNc1ccc(/C=C2\C=Cc3ccccc32)cc1	x	x	x	x	1.3%	x
O=C(NCCc1ccc(Cl)cc1)c1ccc(CSCc2cccc(Cl)c2)o1	x	7.7%	10.8%	x	-0.7%	2.8%
COCCCNC(=O)CSC1=Nc2ccccc2C2=NC(CCC(=O)NCc3ccccc3OC)C(=O)N12 (centres undefined)	x	-3.5%	0.1%	x	-19.2%	0.4%
Cc1ccc(NS(=O)(=O)c2cccc(C(=O)NC3CCN(Cc4ccccc4)CC3)c2)cc1	-4.3	x	-13.9%	u	-1.6%	2.4%
COC(=O)c1sccc1S(=O)(=O)N(CC(=O)Nc1c(C)cccc1C)c1ccc(C)c(C)c1	x	10.6%	-11.4%	15.2%	0.5%	6.7%
CCOC(=O)c1[nH]c(C)c(C(=O)NC(CC)Cc2ccccc2)c1C (centres undefined)	x	-1.7%	-2.5%	-27.7%	1.7%	-0.6%
COc1ccc(NC(=O)CN(C)C(=O)/C=C/c2ccc(OCc3ccccc3)cc2)cc1	-2.9	0.0%	-19.8%	u	28.2µM*	2.1%
CCN(C(=O)c1cc2cc(Br)cc(OC)c2oc1=O)c1ccccc1	x	2.5%	-0.1%	-13.1%	-0.1%	-1.2%
Cc1cccc(Nc2nc(NCCCN3CCOCC3)nc(N)c2[N+](=O)[O-])c1	1.8	-4.4%	-9.4%	u	20µM*	4.4%
c1ccc2cnccc2c1	x	x	x	x	-1.7%	x
Cc1ccc(S(=O)(=O)N2CCCCC2)cc1NC(=O)Cc1cccs1	0.6	x	0.8%	12.3%	-1.5%	-0.2%
CCCCN(C)S(=O)(=O)c1ccc(C(=O)Nc2nnc(CSC)o2)cc1	-3.4	24.7%	-20.1%	10µM*	-0.3%	-0.5%
CCOC(=O)c1nn(-c2cccc(C)c2)c2nc(-c3ccccc3)c(C#N)c(=O)n12	-0.3	-3.9%	2.2%	-3.0%	31.6µM*	2.9%
COc1ccc(N(C)C(=O)CCC(=O)Nc2ccc3nc(N4CCOCC4)cc(C)c3c2)c(OC)c1	-1.6	-10.4%	-0.8%	u	28.2µM*	0.4%
Cc1ccc2cc3c(nc2c1)N(Cc1ccco1)CC3	-0.6	-19.8%	-1.7%	x	28.2µM*	18.9%
Cc1ccc(Cl)cc1N1CCN(C(=O)CSc2cc(=O)n(C)c3ccccc23)CC1	x	14.6%	-9.8%	16.4µM*	-26.5%	2.9%
CCOC(=O)c1c(NC(=O)c2nc(SC(C)C)ncc2Cl)sc2c1CCCC2	x	9.9%	-1.3%	16.3%	-1.8%	-1.0%
Cc1ccc(NC(=O)C2CCCN(S(=O)(=O)c3cn(C(C)C)cn3)C2)c(C)c1 (centres undefined)	x	-0.6%	0.1%	x	-1.4%	0.1%
Cc1noc2ncnc(NCCc3ccccc3)c12	x	15.9%	-7.0%	u	-1.6%	1.3%
O=C(CN1C(=O)C2(SCC(=O)N2c2ccc(F)cc2)c2ccccc21)NC1CCCCC1 (centres undefined)	x	2.1%	3.0%	26.4%	-1.3%	-0.3%
CCOC(=O)c1c(NC(=O)c2nn(CC)cc2Br)c(C#N)nn1-c1ccccc1	-2.5	3.0%	1.6%	u	-18.4%	0.4%
SMILES	IL-2 act	miR-21 act	A549 tox	Nrf2 inh	ClpP mod	Nrf2 activator
COc1ccc(-n2ccnc(NCc3ccccc3OC)c2=O)cc1	x	-9.6%	2.1%	u	-13.3%	5.0%
CCOC(=O)C1CCN(c2ncnc3c2nnn3C)CC1	x	-6.1%	3.3%	x	-0.3%	-0.2%
CCOCCCNC(=S)N1CCC(C(=O)c2ccc(C)cc2)CC1	-0.2	1.1%	10.6%	-28.3%	31.6µM*	0.0%
CN1CCc2cc3c(c4c2C1CC41CCC(=NO)CC1)OCO3 (centres undefined)	3.1	-5.5%	1.9%	7.2%	31.6µM*	0.0%
CCCNc1nc2c(c(=O)n(C)c(=O)n2C)n1CCc1ccccc1	-2.7	21.9%	-17.7%	4.11µM*	-1.1%	0.1%
O=S(=O)(c1ccc(Cl)c(NC(=S)N/N=C/c2c(F)cccc2F)c1)N1CCOCC1	-2.7	1.2%	-18.3%	-17.1%	x	13.9%
COc1ccccc1C(=O)N/N=C(\C)c1ccc(NC(=O)Cc2ccccc2)cc1	-0.7	-26.1%	-9.2%	7.7%	3.9%	-0.3%
COc1ccc(-n2nnnc2/C=C/Nc2cc(C(F)(F)F)ccc2OC)cc1	0.1	-2.3%	1.5%	-18.6%	28.2µM*	7.1%
C=CCc1ccccc1OCc1nc2ccccc2n1CC	x	-2.0%	0.7%	u	-0.9%	4.4%
COCCNC(=O)c1c(N)n(-c2ccccc2)c2nc3ccccc3nc12	-0.5	-2.4%	u	u	17.8µM*	-0.3%
Cn1c(=O)c2c(nc(NCC3CCCO3)n2Cc2ccccc2)n(C)c1=O (centres undefined)	0.6	-10.1%	-9.7%	-1.0%	28.2µM*	-0.7%
CCCCn1c(-c2ccc(Cl)cc2)nc2c(=O)n(C)c(=O)[nH]c21	1.3	-5.0%	-3.2%	x	11.2µM*	-0.4%
Cn1c(=O)c2c(nc(NCc3ccc4c(c3)OCO4)n2Cc2ccc(F)cc2)n(C)c1=O	-0.8	18.7%	-26.7%	23.1µM*	-0.9%	0.1%
COc1ccc(C(C)=O)cc1CSc1nnc(Nc2ccccc2)s1	0.8	26.2%	-24.3%	23.1µM*	0.8%	3.8%
COc1ccc(C(=O)C2CCN(C(=S)NCCc3ccc(OC)c(OC)c3)CC2)cc1	-0.5	13.3%	-24.0%	16.4µM*	x	6.6%
COC(=O)c1cc(NC(=O)CCc2c(C)nc3c(c(C)nn3C(C)(C)C)c2C)cc(C(=O)OC)c1	x	-0.5%	1.6%	7.2%	-7.8%	0.4%
COc1ccc(CCn2c(C)cc(C(=O)CSc3nc(N)cc(=O)[nH]3)c2C)cc1	-3.1	u	-4.5%[1.84 µM]	18.4µM*	1.9%	0.9%
Cc1ccc(SCC(=O)Nc2ccc3oc(-c4cccc(Cl)c4)nc3c2)cc1	x	-32.4%	-17.0%	-28.5%	3.8%	15.7%
